Results as given in PubChem BioAssay AID602329 (Broad Institute, 2012).
About 510 (0.14%) of roughly 360,000 compounds were called active. The list comes from a sample in which actives are over-represented; it also holds similar structures and randomly drawn compounds. Values without a mark were called inactive.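 Rule for the calls: active = mean normalized replicate activity at least 40 and at least half of replicates scoring 40 or more; inconclusive = only one of the two criteria met; inactive = mean below 40 and under half of replicates reaching 40.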

biological target: DNA repair and recombination protein RAD54-like (Homo sapiens) (UniProt Q92698); experiment: RAD54 Holliday junction migration blockers – biochemical, fluorescence, single point, primary screen (AID 602329); conditions: RAD54 Holliday junction branch migration, FAM/BHQ fluorescence; at 10.4 µM; hits give high values;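 note: 0% = median of neutral control wells and 100% = median of positive control wells; inhibitors cause a drop in the FAM fluorescence signal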
Sequence (Q92698 whole entry, looked up): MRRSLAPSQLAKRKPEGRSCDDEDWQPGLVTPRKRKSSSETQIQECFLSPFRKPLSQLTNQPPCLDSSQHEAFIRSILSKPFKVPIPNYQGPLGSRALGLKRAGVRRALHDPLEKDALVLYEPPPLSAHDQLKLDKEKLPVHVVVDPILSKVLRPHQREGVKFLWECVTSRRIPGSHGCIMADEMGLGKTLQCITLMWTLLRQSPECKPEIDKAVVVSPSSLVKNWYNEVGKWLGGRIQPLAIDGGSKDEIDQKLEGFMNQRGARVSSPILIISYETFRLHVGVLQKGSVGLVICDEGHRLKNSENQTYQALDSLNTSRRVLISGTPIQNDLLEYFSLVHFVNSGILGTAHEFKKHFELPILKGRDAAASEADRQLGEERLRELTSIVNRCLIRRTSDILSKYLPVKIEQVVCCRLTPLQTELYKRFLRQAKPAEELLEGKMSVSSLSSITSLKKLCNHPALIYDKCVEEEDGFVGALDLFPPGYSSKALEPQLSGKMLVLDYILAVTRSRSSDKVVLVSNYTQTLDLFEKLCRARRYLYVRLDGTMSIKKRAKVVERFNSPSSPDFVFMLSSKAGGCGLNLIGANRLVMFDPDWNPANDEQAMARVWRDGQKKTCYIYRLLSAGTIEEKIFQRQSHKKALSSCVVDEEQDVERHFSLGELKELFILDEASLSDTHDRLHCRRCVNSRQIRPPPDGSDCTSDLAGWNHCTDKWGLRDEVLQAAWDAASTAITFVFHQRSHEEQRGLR

Row | Structure (SMILES) | inhibition
1 | CCN(CC)CCCNC(=O)c1cc2c(=O)[nH]c3ccc(C)cc3c2s1 | 51.5% (active)
2 | C/C=C/c1ccc([C@@H]2[C@@H](CO)N(C(=O)CC)[C@H]2CN(C)C(=O)C2CC2)cc1 | -7.87%
3 | CC(C)NC(=O)N(C)C[C@H]1OCCCC[C@H](C)Oc2ccc(NC(=O)Nc3ccc4c(c3)OCO4)cc2C(=O)N([C@H](C)CO)C[C@@H]1C | -0.838%
4 | CC(C)n1cnc2c(NCc3ccccc3)cc(OCC3CCN(C)CC3)cc21 | 78.7% (active)
5 | C[C@H]1CN([C@@H](C)CO)S(=O)(=O)c2ccc(-c3cccnc3)cc2O[C@H]1CN(C)C(=O)C1CCCCC1 | 0.93%
6 | CCNC(=O)C[C@@H]1CC[C@@H]2[C@@H](COc3ccc(NC(=O)c4cccc(C(F)(F)F)c4)cc3C(=O)N2C)O1 | 7.26%
7 | CCCNC(=O)[C@H]1[C@H](CO)[C@H]2Cn3c(cccc3=O)[C@H]2N1Cc1ccccc1Cl | -3.26%
8 | CC1CCN(CCCn2c(SCC(=O)NC3CCCC3)nc3ccccc3c2=O)CC1 | -8.12%
9 | COc1ccc(-c2ccc3c(c2)[C@H]2[C@H](CCN2C(=O)c2ccc4c(c2)OCO4)[C@@H](CO)N3)cc1 | -2.22%
10 | CO[C@H]1CN(C)C(=O)c2cc(NC(=O)C3CCC3)ccc2OC[C@H](C)N(Cc2nccs2)C[C@H]1C | 2.2%
11 | C[C@@H]1CN([C@@H](C)CO)C(=O)Cc2cc(NC(=O)Nc3ccc4c(c3)OCO4)ccc2O[C@@H]1CN(C)S(=O)(=O)c1ccc(Cl)cc1 | 1.58%
12 | COc1ccc(CN(C)C[C@@H]2Oc3ccc(NC(=O)Nc4ccc(OC)cc4)cc3C(=O)N([C@H](C)CO)C[C@H]2C)cc1 | 67.3% (active)
13 | Clc1ccc2nc(-c3ccccc3)nc(C(Cl)Cl)c2c1 | -6.9%
14 | CCCNC(=O)C[C@@H]1CC[C@@H]2[C@H](COc3ccc(NC(=O)c4cc(F)cc(F)c4)cc3C(=O)N2C)O1 | 1.51%
15 | Cc1ccccc1-c1ccc2c(c1)O[C@@H](CN(C)Cc1ccc(C(=O)O)cc1)[C@H](C)CN([C@H](C)CO)S2(=O)=O | 0.48%
16 | CCCCCCCCCCOC(=O)Cn1c(COc2ccc(C)cc2)[n+](C)c2ccccc21 | 50.3% (active)
17 | COc1cccc(NC(=O)N(C)C[C@H]2Oc3cc(/C=C/c4ccccc4)ccc3S(=O)(=O)N([C@H](C)CO)C[C@@H]2C)c1 | -2.16%
18 | C[C@@H]1CN([C@H](C)CO)C(=O)c2cccc(NS(=O)(=O)c3ccc(F)cc3)c2O[C@@H]1CN(C)S(=O)(=O)c1ccccc1 | 2.48%
19 | Cn1cnc(S(=O)(=O)N2C[C@H](O)COC[C@@H]3O[C@H](CC(=O)NCc4cccc(F)c4)CC[C@H]32)c1 | 7.2%
20 | COC(=O)C[C@H]1CC[C@H]2[C@H](COc3ccc(NC(=O)C4CC4)cc3C(=O)N2C)O1 | -2.57%
21 | Cc1cccn2c(=O)c3cc(C#N)c(=O)n(CCCN4CCOCC4)c3nc12 | 56.4% (active)

Row | Structure (SMILES) | inhibition
22 | Cc1cccc(N(C)C(=O)c2cc3c(=O)[nH]c4ccc(C)cc4c3s2)c1 | -5.82%
23 | COCc1cn(CC[C@@H]2CC[C@@H](NC(=O)Nc3ccc(C(F)(F)F)cc3)[C@H](CO)O2)nn1 | -5.23%
24 | C[C@@H](O)C#Cc1ccc([C@H]2[C@H](CO)N3CCCCN(C(=O)c4ccc5c(c4)OCO5)C[C@@H]23)cc1 | 1.48%
25 | O=C(Nc1cccc(Cl)c1)c1cc([N+](=O)[O-])ccc1N1CCN(CCO)CC1 | -11.1%
26 | CC(=O)N1[C@H](CO)[C@@H](c2ccccc2)[C@@H]1CN(CC(C)C)C(=O)c1ccccn1 | -0.684%
27 | Cc1ccc(S(=O)(=O)N(C)C[C@H]2OCCCC[C@H](C)Oc3ccc(NS(=O)(=O)c4c(C)noc4C)cc3C(=O)N([C@H](C)CO)C[C@@H]2C)cc1 | 3.91%
28 | COc1ccc(S(=O)(=O)N2CCOCC2)cc1NC(=O)c1ccc(OCC(C)C)c(OC)c1 | 3.95%
29 | Cc1noc(C)c1NC(=O)Nc1cccc2c1O[C@@H](CN(C)Cc1ccc(C(F)(F)F)cc1)[C@@H](C)CN([C@@H](C)CO)C2=O | 3.12%
30 | O=C(C[C@@H]1C=C[C@@H](NC(=O)Nc2cccc(F)c2)[C@H](CO)O1)NCC1CCCCC1 | -1.32%
31 | CCN1CCN(CCNC(=O)c2ccc3c(c2)NC(=O)/C(=C\c2ccc(OC)c(OC)c2)S3)CC1 | 72.7% (active)
32 | CC(C)NC(=O)Nc1ccc2c(c1)C(=O)N([C@@H](C)CO)C[C@@H](C)[C@H](CN(C)C(=O)NC1CCCCC1)O2 | -6.48%
33 | CN1CCN(C(=O)C[C@H]2C[C@H]3c4cc(NC(=O)C5CCC5)ccc4O[C@H]3[C@H](CO)O2)CC1 | 6.76%
34 | N#Cc1ccccc1S(=O)(=O)N1CCN(Cc2c(O)ccc3ccccc23)CC1 | 1.29%
35 | O=C(c1cccnc1)N1CCCCN2[C@@H](CO)[C@H](c3ccc(C#Cc4ccccc4)cc3)[C@@H]2C1 | 1.81%
36 | COCC(=O)Nc1ccc2c(c1)[C@@H]1C[C@H](CC(=O)NCc3cc(F)ccc3F)O[C@@H](CO)[C@@H]1O2 | -1.13%
37 | O=C(N[C@@H]1C=C[C@H](CC(=O)N2CCOCC2)O[C@H]1CO)c1ccccn1 | -0.273%
38 | CCNC(=O)[C@@H]1[C@@H](CO)[C@@H]2Cn3c(ccc(C4=CCCC4)c3=O)[C@H]1N2Cc1ccccc1 | 2.92%
39 | C[C@@H]1CN([C@@H](C)CO)C(=O)c2cc(NC(=O)CCN3CCOCC3)ccc2O[C@@H]1CN(C)S(=O)(=O)c1ccccc1 | 5.08%
40 | C#CCOCCOCCOCCNc1nc(N2CCN(C(=O)[C@H](CO)n3cc([C@@H](N)C(C)C)nn3)CC2)nc(N2CCN(C(=O)[C@H](CCC(=O)O)n3cc([C@@H](N)[C@H](C)CC)nn3)CC2)n1 | -7.97%
41 | COc1ccc(NC(=O)Nc2ccc3c(c2)CC(=O)N([C@@H](C)CO)C[C@H](C)[C@@H](CN(C)CC2CCCCC2)O3)cc1 | 3.95%
42 | CCN(C[C@@H]1[C@@H](c2ccccc2)[C@H](CO)N1C(C)=O)C(=O)NC(C)C | -5%
